Source: PubChem BioAssay (Tox21)
Records with an inconclusive call do not appear. Active and inactive are the calls of the source. Unless noted, calls follow the shape of the dose curve; as a rule, active = well fitted curve in the direction sought with a large enough effect in the repeat runs; inconclusive = weak or mixed curves; inactive = no such curve, though single readings can be large; an effect the other way counts as inactive or inconclusive.

How the values were obtained:
[1] = qHTS assay to identify small molecule antagonists of the vitamin D receptor (VDR) signaling pathway - cell viability counter screen (AID 743225); also: nearly all actives have a fitted effect of over 50% in size
Method in brief: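 In this counter screen, VDR-bla HEK 293T cells receive test compound plus 3 nM final calcitriol for 16 h at 37C. Room-temperature steps of 2 h with the beta-lactamase substrate, then 30 min with CellTiter-Glo, precede the luminescence read.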

[2] = qHTS assay to identify small molecule agonists of the NFkB signaling pathway (AID 1159509; active = well fitted curve in the direction sought with a large enough effect in the signal ratio in the repeat runs, not every such curve was filed as active; the % refers to the signal ratio; also: series mostly up to about 61 µM)
Method in brief: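 ME-180 NFkB-bla, 2,000 cells/well, overnight plating; cpd pinned in DMSO, 5 h 37 C; B/G FRET substrate 1.5 h RT; ex 405, em 460/530 nm.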

[3] = qHTS assay to identify small molecule agonists of the NFkB signaling pathway - cell viability counter screen (AID 1159515; calls by dose curve; also: series mostly up to about 61 µM; nearly all actives have a fitted effect of over 55% in size)
Method in brief: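 Multiplexed viability readout: after the 5 hr compound exposure and 1.5 hr FRET substrate step, CellTiter-Glo reagent went into the same NFkB-bla ME-180 wells; ATP luminescence was measured after 30 min at room temperature.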

[4] = qHTS assay to identify small molecule agonists of the endoplasmic reticulum stress response signaling pathway (AID 1159516; active = well fitted activation curve with a large enough effect in the signal ratio in the repeat runs, not every such curve was filed as active; the % refers to the signal ratio)
Method in brief: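 Tox21 10K library screened in quantitative HTS format on ESRE-bla HeLa cells, a beta-lactamase reporter under ER stress response element control; 5 hr treatment, FRET read.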

[5] = qHTS assay to identify small molecule agonists of the endoplasmic reticulum stress response signaling pathway - cell viability counter screen (AID 1159517; calls by dose curve; also: series mostly up to about 61 µM; nearly all actives have a fitted effect of over 50% in size)
Method in brief: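 HeLa cells carrying an ESRE-driven beta-lactamase reporter receive compound for 5 hr at 37 C. Cell viability is then gauged with CellTiter-Glo by luminescence, 30 min at room temperature.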

[6] = qHTS assay to identify small molecule antagonists of the retinoid-related orphan receptor gamma (ROR-gamma) signaling pathway - cell viability counter screen (AID 1159520); also: nearly all actives have a fitted effect of over 50% in size
Method in brief: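 Cytotoxicity was read from cellular ATP (CellTiter-Glo luminescence) after 16 hr at 37 C with 1 uM doxycycline induction. The inducer was added 2 hr after compound transfer to Tet-on ROR gamma CHO cells.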

[7] = biological target: Nuclear receptor ROR-gamma (Homo sapiens) (UniProt P51449); experiment: qHTS assay to identify small molecule antagonists of the retinoid-related orphan receptor gamma (ROR-gamma) signaling pathway (AID 1159521;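 also: CHO cells with doxycycline inducible ROR-gamma driving an RORE luciferase reporter; top concentration of the series differs between compounds; nearly all actives have a fitted effect of over 50% in size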)
Method in brief: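 Screening format: cell-based luciferase reporter in CHO cells with doxycycline-inducible RORγ. Compound pre-exposure lasts 2 h, doxycycline is 1 uM final, induction runs 16 h at 37 C, and ONE-Glo luminescence is read.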

[8] = qHTS assay to identify small molecule agonists of the AP-1 signaling pathway - cell viability counter screen (AID 1159525; calls by dose curve; also: nearly all actives have a fitted effect of over 55% in size)
Method in brief: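 Luminescent ATP readout (Cell Titer Glo, 30 min RT), normalised to DMSO and tetra n-octyl ammonium bromide controls. Cells were ME-180 AP-1-bla in 0.5% dialyzed FBS Opti-MEM, with a 5 h, 37 °C compound exposure.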

[9] = qHTS assay to identify small molecule agonists of the AP-1 signaling pathway (AID 1159526; calls by dose curve)
[10] = qHTS assay to identify small molecule agonists of the RXR signaling pathway - cell viability counter screen (AID 1159529)
Method in brief: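 Viability read-out for the RXR-alpha agonist qHTS: luminescent CellTiter-Glo signal after 30 min at RT. HEK 293T bla reporter cells, 2% charcoal-stripped FBS, 16 hr compound incubation; tetraoctyl ammonium bromide as cytotoxic control.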

[11] = qHTS assay to identify small molecule antagonists of the retinoid acid receptor (RAR) signaling pathway - cell viability counter screen (AID 1159551); also: nearly all actives have a fitted effect of over 35% in size
Method in brief: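 Cytotoxicity counter screen in C3RL4 cells: 6 h compound exposure with 1 uM retinol (final), viability from cellular ATP by luminescence.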

[12] = qHTS assay to identify small molecule antagonists of the retinoic acid receptor (RAR) signaling pathway (AID 1159552; also: nearly all actives have a fitted effect of over 50% in size)
Method in brief: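 Using a RARE-driven luciferase construct in C3RL4 cells, retinol at 1 uM final provided the agonist stimulus while compounds were co-applied. After 6 hours at 37 C, luminescence was recorded to flag inhibitors of retinol signaling.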

[13] = qHTS assay to identify small molecule agonists of the retinoic acid receptor (RAR) signaling pathway (AID 1159553); also: potency is read from the fitted curve at half-maximal effect
Method in brief: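 Agonist activity was scored in C3RL4 cells bearing a retinoic acid response element luciferase construct. Cells were treated with compounds for 6 hr at 37 C, and luciferase signal was measured as luminescence.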

[14] = qHTS assay to identify small molecule agonists of the vitamin D receptor (VDR) signaling pathway - cell viability counter screen (AID 743224)
Method in brief: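 Viability is measured in the same wells as the VDR-bla reporter assay: after 16 h compound treatment and 2 h substrate loading, CellTiter-Glo is added and luminescence read 30 min later.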

[15] = biological target: Retinoic acid receptor RXR-alpha (Homo sapiens) (UniProt P19793); experiment: qHTS assay to identify small molecule agonists of the RXR signaling pathway (AID 1159527; calls by dose curve; also: nearly all actives have a fitted effect of over 35% in size)
Method in brief: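 Fluorescence ratio readout (460 vs 530 nm) from GeneBLAzer RXR-alpha HEK 293T cells after 16 hr compound treatment; cells seeded 5 hr beforehand in low-serum, charcoal-stripped medium.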

Measured: Potency

Sequence of Retinoic acid receptor RXR-alpha (Homo sapiens) (P19793 whole entry, looked up): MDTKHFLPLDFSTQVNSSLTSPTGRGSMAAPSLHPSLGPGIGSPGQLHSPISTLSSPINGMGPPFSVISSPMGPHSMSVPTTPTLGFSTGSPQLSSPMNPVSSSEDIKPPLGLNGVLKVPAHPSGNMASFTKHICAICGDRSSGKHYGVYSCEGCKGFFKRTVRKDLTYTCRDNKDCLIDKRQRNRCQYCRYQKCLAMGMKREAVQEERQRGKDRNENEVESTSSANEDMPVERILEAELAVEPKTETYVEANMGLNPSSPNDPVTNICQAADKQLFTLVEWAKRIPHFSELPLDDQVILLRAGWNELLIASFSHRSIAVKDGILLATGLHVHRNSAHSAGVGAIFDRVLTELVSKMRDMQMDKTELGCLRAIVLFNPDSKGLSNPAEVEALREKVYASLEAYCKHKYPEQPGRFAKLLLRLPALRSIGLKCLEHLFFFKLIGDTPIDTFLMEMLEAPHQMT

CC(=O)CCc1ccc2c(c1)OCO2
inactive: [1] | [2] | [3] | [4] | [5] | [6] | [7] | [8] | [9] | [10] | [11] | [12] | [13]

NC(=S)C(N)=S
inactive: [1] | [2] | [3] | [4] | [5] | [6] | [7] | [8] | [9] | [10] | [11] | [12] | [13]

O=C(Cc1ccccc1)OCc1ccccc1
active: [13] 61.6 µM
inactive: [14] | [2] | [3] | [4] | [5] | [6] | [7] | [8] | [9] | [10] | [11] | [12]

COc1cc(OC)nc(NC(=O)NS(=O)(=O)c2ncccc2C(=O)N(C)C)n1
inactive: [14] | [2] | [3] | [4] | [5] | [6] | [7] | [8] | [9] | [15] | [11]

CCCCOC(=O)c1ccccc1N
inactive: [14] | [1] | [2] | [3] | [4] | [5] | [6] | [7] | [8] | [9] | [15] | [12]

C[C@]12CC[C@H]3[C@@H](CCC4=CC(=O)CC[C@@]43C)[C@@H]1CC[C@@H]2C(=O)O
inactive: [14] | [1] | [2] | [3] | [4] | [5] | [6] | [7] | [8] | [9] | [10] | [11] | [13]

CCOc1nc(C(Cl)(Cl)Cl)ns1
inactive: [14] | [2] | [3] | [4] | [5] | [6] | [7] | [8] | [9] | [10] | [11] | [12] | [13]

O=C1CN=C(c2ccccc2)c2cc([N+](=O)[O-])ccc2N1
inactive: [14] | [1] | [2] | [3] | [4] | [5] | [6] | [7] | [8] | [9] | [15] | [11]

ClCCOCOCCCl
inactive: [14] | [1] | [2] | [3] | [4] | [5] | [6] | [7] | [8] | [9] | [15] | [11] | [13]

N#Cc1c(Cl)cccc1Cl
inactive: [14] | [1] | [2] | [3] | [4] | [5] | [6] | [7] | [8] | [9] | [15] | [10]

COc1cc2c(cc1OC)[C@@]13CCN4CC5=CCO[C@H]6CC(=O)N2[C@H]1[C@H]6[C@H]5C[C@H]43
inactive: [14] | [1] | [2] | [3] | [4] | [5] | [6] | [7] | [8] | [9] | [10] | [11] | [12] | [13]

CC1=NNC(=O)N(/N=C/c2cccnc2)C1
inactive: [14] | [1] | [2] | [3] | [4] | [5] | [6] | [7] | [8] | [9] | [10] | [11] | [12]

CCCCC(=O)Cl
inactive: [14] | [1] | [2] | [3] | [4] | [5] | [6] | [7] | [8] | [9] | [15] | [11]

COCC(=O)N(c1c(C)cccc1C)N1CCOC1=O
inactive: [14] | [1] | [2] | [3] | [4] | [5] | [6] | [7] | [8] | [9] | [15] | [11]

C=C(C)CN(CC)c1c([N+](=O)[O-])cc(C(F)(F)F)cc1[N+](=O)[O-]
inactive: [14] | [2] | [3] | [4] | [5] | [6] | [7] | [8] | [9] | [10] | [11] | [12] | [13]

CN/C(=N\[N+](=O)[O-])NCC1CCOC1 (stereo not drawn)
inactive: [14] | [1] | [2] | [3] | [4] | [5] | [6] | [7] | [8] | [9] | [15] | [11]

CCOP(=S)(OCC)SCSc1ccc(Cl)cc1
inactive: [14] | [1] | [2] | [3] | [4] | [5] | [6] | [7] | [8] | [9] | [10] | [11] | [12] | [13]

COc1cc(OC)nc(Sc2cccc(Cl)c2C(=O)O)n1
inactive: [14] | [2] | [3] | [4] | [5] | [6] | [7] | [8] | [9] | [15] | [11]

CCSC(=O)N(CC)C1CCCCC1
inactive: [14] | [1] | [2] | [3] | [4] | [5] | [6] | [7] | [8] | [9] | [15] | [11]

CCOC(=O)NC(=S)Nc1ccccc1NC(=S)NC(=O)OCC
inactive: [14] | [2] | [3] | [4] | [5] | [6] | [7] | [8] | [9] | [10] | [11] | [12]

CN1C(=S)CN=C(c2ccccc2)c2cc(Cl)ccc21
inactive: [14] | [2] | [3] | [4] | [5] | [6] | [7] | [8] | [9] | [10] | [11] | [12] | [13]
